This is an account of results in ChEMBL document CHEMBL2218924, “A broad activity screen in support of a chemogenomic map for kinase signalling research and drug discovery” (Biochem J, 2013).

In assay [1] the target is T1, Ephrin type-A receptor 3 (Homo sapiens) (UniProt P29320).
T1 sequence (whole entry): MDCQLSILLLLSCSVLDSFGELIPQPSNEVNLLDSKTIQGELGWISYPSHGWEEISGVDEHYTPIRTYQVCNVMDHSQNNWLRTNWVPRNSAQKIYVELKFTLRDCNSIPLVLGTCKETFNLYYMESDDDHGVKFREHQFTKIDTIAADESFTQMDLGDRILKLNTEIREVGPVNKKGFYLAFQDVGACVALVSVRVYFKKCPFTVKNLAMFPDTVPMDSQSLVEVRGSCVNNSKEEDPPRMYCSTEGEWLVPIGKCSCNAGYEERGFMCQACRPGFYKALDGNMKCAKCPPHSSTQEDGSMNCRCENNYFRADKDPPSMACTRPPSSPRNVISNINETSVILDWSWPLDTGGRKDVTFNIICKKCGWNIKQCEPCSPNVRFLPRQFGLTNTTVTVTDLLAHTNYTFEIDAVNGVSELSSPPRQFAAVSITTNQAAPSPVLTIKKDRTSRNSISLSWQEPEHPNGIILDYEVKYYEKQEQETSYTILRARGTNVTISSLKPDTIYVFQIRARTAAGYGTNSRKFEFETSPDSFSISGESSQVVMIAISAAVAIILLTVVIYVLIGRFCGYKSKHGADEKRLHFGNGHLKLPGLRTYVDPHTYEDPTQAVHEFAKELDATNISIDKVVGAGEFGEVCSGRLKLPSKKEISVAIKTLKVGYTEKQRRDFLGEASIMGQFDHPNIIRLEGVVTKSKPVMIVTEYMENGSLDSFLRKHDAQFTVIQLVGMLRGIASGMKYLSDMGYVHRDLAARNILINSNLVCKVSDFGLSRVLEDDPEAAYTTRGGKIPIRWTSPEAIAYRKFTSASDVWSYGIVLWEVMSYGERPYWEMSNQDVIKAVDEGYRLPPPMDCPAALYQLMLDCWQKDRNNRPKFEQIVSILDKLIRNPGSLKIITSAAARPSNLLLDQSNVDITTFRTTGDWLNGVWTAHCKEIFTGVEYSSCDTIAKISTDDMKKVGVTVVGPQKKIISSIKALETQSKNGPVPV
The conditions noted are these: at 10 µM.

Assay [2] addresses Ephrin type-A receptor 4 (Homo sapiens) (UniProt P54764). Conditions: at 1 µM.
Assay [3] has the same target. The conditions noted are these: at 10 µM.
The target of assay [4] is Ephrin type-A receptor 5 (Homo sapiens) (UniProt P54756). Conditions: at 1 µM.
Assay [5] has the same target. The conditions noted are these: at 10 µM.
For assay [6], the target named is Ephrin type-A receptor 7 (Homo sapiens) (UniProt Q15375). Conditions: at 1 µM.
Assay [7] has the same target. The conditions noted are these: at 10 µM.
The target of assay [8] is T2, Ephrin type-A receptor 8 (Homo sapiens) (UniProt P29322).
T2 sequence (whole entry): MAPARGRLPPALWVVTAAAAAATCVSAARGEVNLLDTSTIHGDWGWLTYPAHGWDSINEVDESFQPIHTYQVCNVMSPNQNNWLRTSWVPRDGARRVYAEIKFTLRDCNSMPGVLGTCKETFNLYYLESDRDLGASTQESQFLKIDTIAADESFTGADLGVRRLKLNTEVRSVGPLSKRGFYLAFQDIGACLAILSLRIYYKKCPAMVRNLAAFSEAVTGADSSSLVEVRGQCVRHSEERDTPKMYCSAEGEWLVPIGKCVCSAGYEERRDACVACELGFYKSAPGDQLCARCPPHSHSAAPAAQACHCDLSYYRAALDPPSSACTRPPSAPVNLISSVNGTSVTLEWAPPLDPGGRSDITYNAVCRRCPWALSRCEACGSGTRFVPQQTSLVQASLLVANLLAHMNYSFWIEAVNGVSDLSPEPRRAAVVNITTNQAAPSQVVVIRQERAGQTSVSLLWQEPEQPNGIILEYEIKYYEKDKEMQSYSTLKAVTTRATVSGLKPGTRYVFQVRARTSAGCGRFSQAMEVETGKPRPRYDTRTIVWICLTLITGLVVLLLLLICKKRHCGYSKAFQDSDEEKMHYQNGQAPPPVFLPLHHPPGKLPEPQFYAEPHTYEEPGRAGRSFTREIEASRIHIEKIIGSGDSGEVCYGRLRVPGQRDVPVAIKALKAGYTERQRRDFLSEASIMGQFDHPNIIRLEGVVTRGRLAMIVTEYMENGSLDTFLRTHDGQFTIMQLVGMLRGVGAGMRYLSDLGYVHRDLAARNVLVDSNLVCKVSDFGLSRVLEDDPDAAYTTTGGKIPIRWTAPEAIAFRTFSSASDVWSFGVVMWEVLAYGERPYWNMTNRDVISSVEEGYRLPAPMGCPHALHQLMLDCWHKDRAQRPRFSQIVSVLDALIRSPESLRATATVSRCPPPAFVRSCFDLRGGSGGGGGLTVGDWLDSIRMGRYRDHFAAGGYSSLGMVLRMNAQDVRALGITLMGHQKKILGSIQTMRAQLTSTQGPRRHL
The conditions noted are these: at 1 µM.

Assay [9] has as its target T2, Ephrin type-A receptor 8 (Homo sapiens). The conditions noted are these: at 10 µM.
Assay [10] has as its target T3, Ephrin type-B receptor 1 (Homo sapiens) (UniProt P54762).
T3 sequence (whole entry): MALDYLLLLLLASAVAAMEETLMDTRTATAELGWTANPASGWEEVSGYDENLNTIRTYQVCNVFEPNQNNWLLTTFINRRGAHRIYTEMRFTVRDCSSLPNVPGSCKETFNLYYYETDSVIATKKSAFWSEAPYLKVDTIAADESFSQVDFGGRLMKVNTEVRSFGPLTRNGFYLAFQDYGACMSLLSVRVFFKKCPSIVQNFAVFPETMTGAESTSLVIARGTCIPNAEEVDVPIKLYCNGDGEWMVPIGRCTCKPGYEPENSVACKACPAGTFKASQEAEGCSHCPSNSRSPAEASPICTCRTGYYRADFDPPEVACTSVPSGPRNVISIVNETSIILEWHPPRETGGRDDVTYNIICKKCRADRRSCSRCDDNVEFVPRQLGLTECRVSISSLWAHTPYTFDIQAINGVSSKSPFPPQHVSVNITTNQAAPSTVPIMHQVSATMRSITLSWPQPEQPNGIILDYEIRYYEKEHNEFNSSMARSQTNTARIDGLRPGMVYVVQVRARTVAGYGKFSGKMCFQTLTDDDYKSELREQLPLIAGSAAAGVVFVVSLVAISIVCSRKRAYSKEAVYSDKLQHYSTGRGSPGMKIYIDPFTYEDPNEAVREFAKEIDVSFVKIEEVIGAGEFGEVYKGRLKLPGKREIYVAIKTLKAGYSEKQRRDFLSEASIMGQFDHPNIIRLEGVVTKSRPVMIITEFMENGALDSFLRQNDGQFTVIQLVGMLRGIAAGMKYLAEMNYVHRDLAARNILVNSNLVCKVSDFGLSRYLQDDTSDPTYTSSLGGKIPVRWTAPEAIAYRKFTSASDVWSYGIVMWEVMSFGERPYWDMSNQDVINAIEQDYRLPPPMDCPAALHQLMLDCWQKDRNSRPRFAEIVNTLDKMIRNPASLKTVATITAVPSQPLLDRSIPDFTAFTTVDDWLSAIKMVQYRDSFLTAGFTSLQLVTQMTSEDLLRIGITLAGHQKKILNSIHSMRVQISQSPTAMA
Conditions: at 1 µM.

In assay [11] the target is T3, Ephrin type-B receptor 1 (Homo sapiens). Conditions: at 10 µM.
Assay [12] addresses T4, Ephrin type-B receptor 2 (Homo sapiens) (UniProt P29323).
T4 sequence (whole entry): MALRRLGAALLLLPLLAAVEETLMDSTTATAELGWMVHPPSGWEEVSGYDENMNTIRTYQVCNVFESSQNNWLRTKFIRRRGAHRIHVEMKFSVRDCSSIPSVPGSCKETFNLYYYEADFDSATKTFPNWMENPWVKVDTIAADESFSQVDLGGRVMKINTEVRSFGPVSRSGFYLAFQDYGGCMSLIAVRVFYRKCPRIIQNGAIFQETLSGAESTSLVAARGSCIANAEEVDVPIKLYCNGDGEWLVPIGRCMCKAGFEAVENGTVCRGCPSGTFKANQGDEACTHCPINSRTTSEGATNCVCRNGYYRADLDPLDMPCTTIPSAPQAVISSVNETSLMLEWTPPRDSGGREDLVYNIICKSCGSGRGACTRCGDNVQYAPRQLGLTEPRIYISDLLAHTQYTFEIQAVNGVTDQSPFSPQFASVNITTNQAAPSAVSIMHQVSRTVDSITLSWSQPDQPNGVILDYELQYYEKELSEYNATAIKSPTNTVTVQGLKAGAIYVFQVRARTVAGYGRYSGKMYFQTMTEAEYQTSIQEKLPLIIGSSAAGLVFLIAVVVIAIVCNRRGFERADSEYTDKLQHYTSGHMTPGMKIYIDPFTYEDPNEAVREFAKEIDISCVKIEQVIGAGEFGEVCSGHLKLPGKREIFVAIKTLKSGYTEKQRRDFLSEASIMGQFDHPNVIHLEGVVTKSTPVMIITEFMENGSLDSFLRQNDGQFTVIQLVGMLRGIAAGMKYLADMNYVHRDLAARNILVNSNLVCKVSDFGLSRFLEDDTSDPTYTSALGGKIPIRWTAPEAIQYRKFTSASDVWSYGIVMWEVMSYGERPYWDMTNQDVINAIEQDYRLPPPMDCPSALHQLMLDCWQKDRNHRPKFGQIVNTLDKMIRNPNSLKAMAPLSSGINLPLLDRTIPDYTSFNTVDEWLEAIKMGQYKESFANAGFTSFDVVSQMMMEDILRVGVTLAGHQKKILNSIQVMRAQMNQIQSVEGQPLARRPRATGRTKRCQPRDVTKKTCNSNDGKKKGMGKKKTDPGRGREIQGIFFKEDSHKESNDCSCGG
The conditions noted are these: at 1 µM.

Assay [13] concerns the target T4, Ephrin type-B receptor 2 (Homo sapiens). The conditions noted are these: at 10 µM.
Assay [14] has as its target T5, Ephrin type-B receptor 4 (Homo sapiens) (UniProt P54760).
T5 sequence (whole entry): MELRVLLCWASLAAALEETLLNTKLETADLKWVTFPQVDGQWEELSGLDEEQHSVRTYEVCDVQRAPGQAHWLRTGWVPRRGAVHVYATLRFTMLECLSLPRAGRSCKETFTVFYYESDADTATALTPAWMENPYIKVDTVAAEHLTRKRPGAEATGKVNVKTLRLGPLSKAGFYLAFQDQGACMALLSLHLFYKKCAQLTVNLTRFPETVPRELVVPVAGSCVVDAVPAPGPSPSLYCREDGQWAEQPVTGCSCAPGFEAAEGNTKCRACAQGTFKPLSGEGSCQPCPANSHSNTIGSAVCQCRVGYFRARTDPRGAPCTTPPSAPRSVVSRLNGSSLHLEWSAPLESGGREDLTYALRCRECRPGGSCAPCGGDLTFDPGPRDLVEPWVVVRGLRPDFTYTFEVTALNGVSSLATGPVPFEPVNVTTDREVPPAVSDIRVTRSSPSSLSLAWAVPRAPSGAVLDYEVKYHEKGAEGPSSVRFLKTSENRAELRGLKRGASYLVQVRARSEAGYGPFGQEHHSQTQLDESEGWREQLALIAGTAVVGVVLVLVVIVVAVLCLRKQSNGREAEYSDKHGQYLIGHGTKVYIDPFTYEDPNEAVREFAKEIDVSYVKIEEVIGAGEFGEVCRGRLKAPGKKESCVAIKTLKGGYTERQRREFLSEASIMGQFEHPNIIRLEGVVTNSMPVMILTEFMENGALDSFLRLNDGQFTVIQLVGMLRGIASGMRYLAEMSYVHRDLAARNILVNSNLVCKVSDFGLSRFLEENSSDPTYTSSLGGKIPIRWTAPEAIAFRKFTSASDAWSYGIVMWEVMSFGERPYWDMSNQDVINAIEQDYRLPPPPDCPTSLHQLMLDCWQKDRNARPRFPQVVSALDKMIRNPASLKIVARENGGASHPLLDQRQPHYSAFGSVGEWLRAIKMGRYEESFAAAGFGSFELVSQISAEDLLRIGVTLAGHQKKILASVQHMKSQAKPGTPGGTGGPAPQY
The conditions noted are these: at 1 µM.

Assay [15] addresses T5, Ephrin type-B receptor 4 (Homo sapiens). The conditions noted are these: at 10 µM.
The target in assay [16] is Receptor tyrosine-protein kinase erbB-4 (Homo sapiens) (UniProt Q15303). Conditions: at 1 µM.
Assay [17] has the same target. Conditions: at 10 µM.
The target in assay [18] is Focal adhesion kinase 1 (Homo sapiens) (UniProt Q05397). The conditions noted are these: at 1 µM.

Usually residual activity stands for the activity still measured, relative to the control. Lower therefore signals a large loss of activity.

Receptor tyrosine-protein kinase erbB-4 (Homo sapiens), sequence (Q15303 whole entry): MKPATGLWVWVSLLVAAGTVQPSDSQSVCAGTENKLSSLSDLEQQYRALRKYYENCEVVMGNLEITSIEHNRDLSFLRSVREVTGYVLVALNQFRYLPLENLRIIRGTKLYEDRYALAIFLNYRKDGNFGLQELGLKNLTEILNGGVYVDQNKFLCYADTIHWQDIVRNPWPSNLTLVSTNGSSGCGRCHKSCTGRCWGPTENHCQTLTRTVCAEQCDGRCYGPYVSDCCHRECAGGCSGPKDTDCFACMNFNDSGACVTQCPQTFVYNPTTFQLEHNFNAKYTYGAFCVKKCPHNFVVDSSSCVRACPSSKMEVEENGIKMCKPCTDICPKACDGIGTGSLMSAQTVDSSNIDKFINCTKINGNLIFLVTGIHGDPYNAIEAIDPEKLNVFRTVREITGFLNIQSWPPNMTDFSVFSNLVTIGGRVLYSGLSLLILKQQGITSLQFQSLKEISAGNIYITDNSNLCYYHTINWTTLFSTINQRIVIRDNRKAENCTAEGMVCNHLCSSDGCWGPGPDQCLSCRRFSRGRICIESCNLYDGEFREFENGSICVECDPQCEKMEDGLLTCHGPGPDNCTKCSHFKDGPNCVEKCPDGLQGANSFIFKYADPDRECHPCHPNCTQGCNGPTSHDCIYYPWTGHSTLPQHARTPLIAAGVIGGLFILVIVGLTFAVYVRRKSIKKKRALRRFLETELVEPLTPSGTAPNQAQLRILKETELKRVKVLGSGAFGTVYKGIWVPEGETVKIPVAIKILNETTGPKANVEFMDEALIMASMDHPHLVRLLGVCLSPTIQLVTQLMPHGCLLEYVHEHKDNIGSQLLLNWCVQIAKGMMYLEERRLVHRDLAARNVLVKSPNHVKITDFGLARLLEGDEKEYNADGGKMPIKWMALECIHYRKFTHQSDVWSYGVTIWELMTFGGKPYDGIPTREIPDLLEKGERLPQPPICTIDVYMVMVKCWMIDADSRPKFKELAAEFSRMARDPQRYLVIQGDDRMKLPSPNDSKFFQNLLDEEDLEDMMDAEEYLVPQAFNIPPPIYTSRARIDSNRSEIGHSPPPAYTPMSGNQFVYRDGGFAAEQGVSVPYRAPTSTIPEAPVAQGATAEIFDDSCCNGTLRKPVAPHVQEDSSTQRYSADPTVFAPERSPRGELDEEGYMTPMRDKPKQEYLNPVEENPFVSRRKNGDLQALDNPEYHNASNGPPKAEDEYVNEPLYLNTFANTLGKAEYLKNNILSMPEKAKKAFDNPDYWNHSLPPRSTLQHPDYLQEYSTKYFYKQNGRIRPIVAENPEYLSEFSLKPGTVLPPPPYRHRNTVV
Ephrin type-A receptor 4 (Homo sapiens), sequence (P54764 whole entry): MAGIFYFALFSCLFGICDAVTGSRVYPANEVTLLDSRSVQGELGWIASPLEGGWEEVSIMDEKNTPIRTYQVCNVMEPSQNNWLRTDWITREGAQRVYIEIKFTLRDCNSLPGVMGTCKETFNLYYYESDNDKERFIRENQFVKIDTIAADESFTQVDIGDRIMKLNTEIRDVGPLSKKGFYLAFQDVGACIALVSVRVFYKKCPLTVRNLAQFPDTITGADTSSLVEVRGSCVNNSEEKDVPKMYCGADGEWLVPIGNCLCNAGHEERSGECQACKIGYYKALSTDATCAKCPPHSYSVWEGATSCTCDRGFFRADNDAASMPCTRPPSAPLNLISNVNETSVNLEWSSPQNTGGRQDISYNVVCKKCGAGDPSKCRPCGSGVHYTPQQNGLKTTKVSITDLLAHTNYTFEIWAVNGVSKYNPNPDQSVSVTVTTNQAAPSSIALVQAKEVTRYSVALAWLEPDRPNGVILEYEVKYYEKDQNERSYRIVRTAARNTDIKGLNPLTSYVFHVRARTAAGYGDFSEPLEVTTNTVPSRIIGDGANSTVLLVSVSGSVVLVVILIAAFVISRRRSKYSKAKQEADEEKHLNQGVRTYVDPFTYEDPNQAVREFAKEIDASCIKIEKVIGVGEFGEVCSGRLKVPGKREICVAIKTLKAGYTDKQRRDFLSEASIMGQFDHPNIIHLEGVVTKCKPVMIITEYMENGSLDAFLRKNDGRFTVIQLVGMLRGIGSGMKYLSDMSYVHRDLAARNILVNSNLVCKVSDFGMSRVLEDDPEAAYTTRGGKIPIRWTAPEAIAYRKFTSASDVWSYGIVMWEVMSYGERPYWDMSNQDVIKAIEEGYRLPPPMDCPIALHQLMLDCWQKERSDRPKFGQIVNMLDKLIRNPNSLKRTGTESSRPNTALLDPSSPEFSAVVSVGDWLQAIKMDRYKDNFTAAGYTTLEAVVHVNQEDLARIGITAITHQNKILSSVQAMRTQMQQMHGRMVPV
Ephrin type-A receptor 7 (Homo sapiens), sequence (Q15375 28-998 limits assumed): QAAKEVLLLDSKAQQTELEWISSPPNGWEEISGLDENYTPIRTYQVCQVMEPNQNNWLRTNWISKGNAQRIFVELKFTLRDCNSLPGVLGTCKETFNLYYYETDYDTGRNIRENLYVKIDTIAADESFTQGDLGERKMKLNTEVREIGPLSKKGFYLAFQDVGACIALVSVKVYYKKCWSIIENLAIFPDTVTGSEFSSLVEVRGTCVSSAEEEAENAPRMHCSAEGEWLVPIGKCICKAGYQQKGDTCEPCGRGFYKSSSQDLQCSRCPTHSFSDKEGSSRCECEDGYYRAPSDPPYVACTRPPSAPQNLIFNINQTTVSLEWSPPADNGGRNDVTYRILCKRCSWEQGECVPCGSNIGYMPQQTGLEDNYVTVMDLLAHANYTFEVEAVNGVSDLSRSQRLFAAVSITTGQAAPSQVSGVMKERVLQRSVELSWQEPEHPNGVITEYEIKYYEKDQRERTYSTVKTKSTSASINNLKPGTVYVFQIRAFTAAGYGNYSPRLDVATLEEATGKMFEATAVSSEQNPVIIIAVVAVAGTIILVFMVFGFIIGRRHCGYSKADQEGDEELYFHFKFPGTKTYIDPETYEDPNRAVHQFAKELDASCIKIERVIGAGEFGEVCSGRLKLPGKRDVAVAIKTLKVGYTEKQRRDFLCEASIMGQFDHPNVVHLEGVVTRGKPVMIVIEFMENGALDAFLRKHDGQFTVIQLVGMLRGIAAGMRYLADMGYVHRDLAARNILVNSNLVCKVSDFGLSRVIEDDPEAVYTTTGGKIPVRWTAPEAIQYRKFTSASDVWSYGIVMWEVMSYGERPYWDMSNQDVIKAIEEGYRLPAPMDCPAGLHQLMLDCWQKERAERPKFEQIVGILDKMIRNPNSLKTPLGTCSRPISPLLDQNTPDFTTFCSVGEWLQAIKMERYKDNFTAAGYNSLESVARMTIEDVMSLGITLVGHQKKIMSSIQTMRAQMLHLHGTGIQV
Ephrin type-A receptor 5 (Homo sapiens), sequence (P54756 whole entry): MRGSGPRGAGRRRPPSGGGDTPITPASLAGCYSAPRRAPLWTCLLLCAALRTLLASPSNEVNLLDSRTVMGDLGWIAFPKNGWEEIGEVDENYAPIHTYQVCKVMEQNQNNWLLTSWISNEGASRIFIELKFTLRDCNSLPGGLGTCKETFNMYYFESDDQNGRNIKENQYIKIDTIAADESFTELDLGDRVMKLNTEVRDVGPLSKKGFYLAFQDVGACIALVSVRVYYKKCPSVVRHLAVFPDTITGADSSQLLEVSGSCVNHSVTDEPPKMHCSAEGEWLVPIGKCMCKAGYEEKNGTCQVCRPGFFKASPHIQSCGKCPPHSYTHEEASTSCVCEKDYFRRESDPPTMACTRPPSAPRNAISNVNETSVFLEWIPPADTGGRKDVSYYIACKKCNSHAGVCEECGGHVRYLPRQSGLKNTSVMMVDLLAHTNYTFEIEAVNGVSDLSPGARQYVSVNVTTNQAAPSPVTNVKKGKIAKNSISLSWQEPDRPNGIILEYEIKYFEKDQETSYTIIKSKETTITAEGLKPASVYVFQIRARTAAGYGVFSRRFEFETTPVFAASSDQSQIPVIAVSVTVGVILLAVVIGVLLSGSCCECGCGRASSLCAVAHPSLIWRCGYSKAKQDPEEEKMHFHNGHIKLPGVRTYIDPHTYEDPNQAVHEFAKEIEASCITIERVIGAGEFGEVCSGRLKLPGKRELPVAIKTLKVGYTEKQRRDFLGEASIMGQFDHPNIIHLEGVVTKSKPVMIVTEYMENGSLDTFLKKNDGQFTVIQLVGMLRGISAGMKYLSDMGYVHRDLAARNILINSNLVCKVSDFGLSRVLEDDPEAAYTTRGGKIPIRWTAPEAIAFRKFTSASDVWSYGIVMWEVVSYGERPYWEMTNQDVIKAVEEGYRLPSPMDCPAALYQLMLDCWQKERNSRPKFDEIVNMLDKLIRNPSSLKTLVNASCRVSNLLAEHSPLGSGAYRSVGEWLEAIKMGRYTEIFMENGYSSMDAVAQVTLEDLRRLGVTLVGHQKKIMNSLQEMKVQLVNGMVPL

Consider `CCn1cnc2c(Nc3cccc(Cl)c3)nc(N[C@@H]3CCCC[C@@H]3N)nc21`, for which the residual activity amounted to 9% in [1]; 98% in assay [2]; 49% in assay [3]; 70% in [4]; 15% in [5]; 78% in [6]. Moreover, the residual activity in assay [7] turned out to be 23%; in assay [8] it was 89%; in [9], 31%; in [10] it was 32%; in assay [11] it was 1%; in assay [12], 56%. The residual activity in assay [13] came out at 0%; in assay [14], 51%; in assay [15], 9%; in assay [16] it was 83%; in [17] it was 68%; in assay [18] it was 53%.
